# Bioassay records (PubChem BioAssay)
# MARV entry inh = qHTS for inhibitors of binding or entry into cells for Marburg Virus. Marburg virus pseudotyped entry inhibition, cell reporter. Potency, µM (highest dose often 37.8 µM), hits mostly inhibitors. 300,000 compounds, 1.8% hits. AID 540276, 2011; calls by dose curve; tested in HEK293 cells
# CHX counter = Cycloheximide Counterscreen for Small Molecule Inhibitors of Shiga Toxin | cell reporter, cycloheximide protein synthesis inhibition counterscreen | max response, % | 300,000 compounds, 12% hits | AID 2314, 2010; in the data active = max response mostly above about 13%, no sharp cut-off; inactive = mostly below about 14%; also: read at 38.3 µM for the half of the compounds with a filed dose
# HCV inhibitor = qHTS Assay for Inhibitors of Hepatitis C Virus (HCV). Potency, µM (top dose mostly 41.8 µM), usual class: inhibitors. AID 651820, 2012. Huh7.5.1 HCVcc-Cre infection, luciferase reporter, 44 h. 340,000 compounds, 3.4% hits; active = well fitted inhibition curve with a large enough effect; inconclusive = small, poorly fitted or top-dose-only effect, or another doubt; inactive = no such curve, though single readings can be large or run the other way
#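 A cell-based infection assay in which seeded cells (1,000 per well) receive test compound after 4 h, are inoculated with HCVcc-Cre at approximately 0.5 moi, and are incubated 44 h before luminescence detection.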
# LASV entry inh = qHTS for Inhibitors of binding or entry into cells for Lassa Virus; Lassa virus pseudotype entry inhibition, cell reporter; Potency, µM (series often up to 37.9 µM), hits mostly inhibitors; 300,000 compounds, 1.2% hits; AID 540256, 2011; calls by dose curve; tested in HEK293 cells; also: nearly all actives have a fitted effect of over 50% in size
# FMDV inh = High Throughput Screening for Foot and Mouth Disease Virus Antivirals. FMDV antiviral cell-based qHTS. Potency, µM (series often up to 57.9 µM), most hits filed as inhibitors. 410,000 compounds, 1.2% hits; calls by dose curve; tested in HEK293T cells; also: read-out not given here; nearly all actives have a fitted effect of over 45% in size
# Shiga toxin inh = A qHTS for Small Molecule Inhibitors of Shiga Toxin. 290,000 compounds, 9.2% hits. Vero cells, Shiga toxin protein synthesis inhibition reporter. inhibition, % at 38.7 µM; in the data active = inhibition mostly above about 28%, no sharp cut-off; inactive = mostly below about 43%
# A number is an active result; . = inactive; ? = inconclusive; / = not tested or not shown. Only some compounds are listed: those with a hit (about 13% of all), similar ones and a draw of the others.
SMILES,MARV entry inh,CHX counter,HCV inhibitor,LASV entry inh,FMDV inh,Shiga toxin inh
Cc1ccc(NC(=O)c2ccc(OCc3c(C)noc3C)cc2)cc1,/,.,/,/,/,.
O=C1C2C3C=CC(C4CC34)C2C(=O)N1/N=C/c1c[nH]c2ccccc12 (stereo not drawn),?,46.3,.,.,.,114.6
O=C(NC(=S)Nc1ccccc1O)c1ccccc1Cl,?,44,.,.,.,77
C=CCn1c(N)cc(=O)nc1SC(CC)C(=O)Nc1ccc(C(C)=O)cc1 (stereo not drawn),.,.,.,/,.,.
Cc1ccc(-n2[nH]c(C)c(/C=N/Nc3ccc([N+](=O)[O-])cc3[N+](=O)[O-])c2=O)cc1,?,.,?,.,7.9µM,.
Cc1cc(C(=O)NC2CCCCC2)c(C)o1,?,/,.,.,.,/
Cc1cc(C(=O)CSc2nncs2)c(C)n1-c1ccc2c(c1)OCO2,.,26,?,.,/,62
COC(=O)c1ccc2nc(NC(=O)CSCC(=O)OCC(=O)c3ccccc3)sc2c1,.,36,.,.,.,.
Cc1ccc(Nc2ncnc(N)n2)cc1,.,36.5,.,.,.,49.7
O=C(Oc1ccc(OC(=O)N2CCOCC2)cc1)c1ccccc1,.,12.3,.,.,.,.
CCOc1ccc(NC(=O)NCCCN2CCN(c3ccc(F)cc3)CC2)cc1,?,/,/,.,.,/
COc1ccc(C2CC(c3cccc(Cl)c3)=NN2c2ccc(S(N)(=O)=O)cc2)cc1 (stereo not drawn),/,/,12.6µM,/,?,/
CCOC(=O)C1CCN(C(=O)c2cc3cc(Cl)ccc3[nH]2)CC1,.,23,.,.,.,49
CCCc1nc(NCc2ccncc2)c2nnn(Cc3ccccc3F)c2n1,.,.,?,?,?,.
CCCc1cc(=O)n2[nH]c(NC(=O)c3ccco3)nc2n1,?,.,.,/,.,.
Cc1cc(O)cc(O)c1C(=O)OC1(C)C(=O)C=C2C=C(/C=C/C(=O)O)OC=C2C1=O (stereo not drawn),.,/,/,/,/,/
C/C(CC(=O)Nc1ccc(C)c(Cl)c1)=N\NC(=O)c1cccc(O)c1,.,57,.,.,.,56
CN(Cc1cccs1)C(=O)CCCc1c[nH]c2ccccc12,?,46,.,.,.,73
Cc1ccc(C)c2c1N(Cc1ccccc1)C(=O)C21OCCO1,/,.,.,/,.,.
COc1ccc(NC(=O)Nc2ccccc2SC)cc1,?,29.8,.,.,.,105.2
O=c1cc(Cl)nc2ccccn12,.,/,.,.,.,/
CCNC(=O)CSc1nc(-c2ccc(F)cc2)cs1,.,32,.,.,.,101
CCOC(=O)CSCc1cn2cc(Cl)ccc2n1,.,24,.,.,.,.
COc1cccc(COc2ccc3ccc(=O)oc3c2)c1,.,35.1,.,.,.,65.4
O=C(COC(=O)c1ccc(N2CCCC2=O)cc1)NCc1ccco1,.,.,.,?,.,.
SMILES,MARV entry inh,CHX counter,HCV inhibitor,LASV entry inh,FMDV inh,Shiga toxin inh
C=CCNc1nc(Cl)nc(Nc2ccc([N+](=O)[O-])cc2)n1,?,.,.,.,.,.
CCOC(=O)N1CCN(S(=O)(=O)c2ccc(C(=O)N(CCN(CC)CC)c3nc4ccc(C)cc4s3)cc2)CC1,?,22.5,?,.,.,.
COc1ccc(/C(C)=N/NC(=O)OC(C)(C)C)cc1[N+](=O)[O-],/,22.3,.,/,.,78.9
O=C(Nc1cnn(Cc2ccc(Cl)cc2)c1)c1ccc([N+](=O)[O-])cc1,11µM,.,.,?,?,.
c1cc2[nH]snc2c2nc(C3CC3)nc12,.,28,?,.,.,.
OCCSc1ncnc2c1oc1ccccc12,.,22,?,.,.,63
Oc1cc2c(c(Cl)c1O)CCNC[C@H]2c1ccccc1,/,/,/,/,.,/
CCOc1ccc(-c2nc(CS(=O)(=O)CC(=O)NCc3ccc(F)cc3)c(C)o2)cc1,/,12,.,/,.,20
O=C(/C=C/c1ccco1)Nc1cccc(C(=O)Nc2ccccc2C(=O)O)c1,/,.,.,/,.,.
COc1cc(/C=C/c2nc3ccccc3c(=O)[nH]2)cc(OC)c1OC,/,27.9,?,/,.,.
Cc1ccc(NC(=S)NCc2ccccc2)c(C)c1,.,10.0,.,.,.,.
O=C(Nc1ccc2oc(-c3cccc(F)c3)nc2c1)c1ccccc1F,.,.,?,.,.,.
O=C(c1cccc2ccccc12)C1CCCN(C(=O)CCc2cnccn2)C1 (stereo not drawn),.,15,.,.,.,.
O=S(=O)(Nc1cccc2cccnc12)c1cccc2ccccc12,/,.,/,/,/,.
CC1(Cc2ccc(F)cc2)C(=O)Nc2c(Cl)ccc(Cl)c21 (stereo not drawn),/,/,/,/,.,/
Cc1ccc(OCC(=O)N2CCN(Cc3ccc4c(c3)OCO4)CC2)cc1,.,.,.,?,?,.
COc1ccc(C(=O)Nn2c(C)nc3ccccc3c2=O)cc1OC,/,.,.,/,.,.
CSC(=S)N/N=C(\C)c1ccc(Br)cc1,.,29,?,.,.,45
COc1ccc(F)cc1S(=O)(=O)Nc1ccc2c(c1)CCCN2C(=O)c1cccs1,/,/,/,.,.,/
O=C(Nc1ncccn1)C12CC3CC(CC(C3)C1)C2,.,.,.,.,.,.
O=C(Nc1nc2ccccc2s1)c1ccccc1[N+](=O)[O-],/,46,.,/,.,60
COc1ccc(Cn2cccc(NC(=O)Nc3ccc(F)cc3)c2=O)cc1,/,.,?,/,.,.
CSc1nc(N)nc(SCC(=O)c2ccccc2)c1C#N,.,19.1,?,.,?,.
Cc1ccc2sc(N(CCCN(C)C)C(=O)c3ccc(S(=O)(=O)N(C)Cc4ccccc4)cc3)nc2c1C,?,/,3.5µM,?,32µM,/
O=C(Cc1cccs1)N/N=C/C=C/c1ccccc1[N+](=O)[O-],.,22,.,?,.,62
SMILES,MARV entry inh,CHX counter,HCV inhibitor,LASV entry inh,FMDV inh,Shiga toxin inh
COc1ccccc1C(=O)NCCCNc1ccc([N+](=O)[O-])cc1,.,.,.,.,.,.
Cc1cc(C)n(C(=O)c2cc(F)c(F)cc2C)n1,.,25,.,.,.,70
CCCOc1ccc(CCC(=O)N/N=C/c2ccco2)cc1,.,.,.,?,.,.
Cn1c(COc2ccccc2)nnc1SCc1cc(=O)[nH]c2ccccc12,?,.,?,.,.,.
Cc1ccc(NC(=O)c2nnn(-c3cc(C)cc(C)c3)c2N)cc1,?,37.8,?,.,.,130.2
Cc1ccc2oc3c(c(=O)c2c1)C(c1cccs1)N(CCCN(C)C)C3=O (stereo not drawn),.,38.9,.,/,.,48.5
Cc1cc2cc(CNC(=S)NCc3ccccc3)ccc2n1C,.,.,.,.,.,.
COc1ccc(NC2=CC(=O)CC(c3ccccc3)C2)c(OC)c1 (stereo not drawn),?,37,.,?,/,.
NC(=O)c1nc(Nc2ccccc2)sc1NC(=O)c1c(F)cccc1F,/,/,/,.,.,/
O=C(Cc1ccccc1)NCC1COc2ccccc2O1 (stereo not drawn),.,/,.,.,/,/
N=c1n(CCN2CCCCC2)c2ccccc2n1CC(=O)c1ccc(Cl)c(Cl)c1,8.91µM,.,?,.,?,.
